# Measured values as given in the supplement of paper PMC6555819.
# Legend:
# Experiment in all cases: PBM binding z-score (relative to random genomic background probes); higher = stronger binding; sequences stand for … in GC…GCGATTGACAGCGTAGAATGAAGG
# [1] = tested on: RARb homodimer (NR concentration 270 nM)
# How it was run: (§1)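 Binding buffer was PBS pH 7.4 with 2% milk, 0.02% Triton X-100, 1 mM DTT, 0.2 mg/mL BSA and 0.4 mg/ml salmon testes DNA. In it, ligand-free nuclear receptor dimers were incubated 1 h on custom Agilent 4×180K protein-binding microarrays carrying double-stranded probes. Antibodies against each partner (one per run) detected binding, and z-scores were calculated against random background probes after regression normalization of scanned fluorescence.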
# [2] = tested on: RARg:RXRa (NR concentration 270 nM, RXRa partner concentration 90 nM)
# How it was run: as §1
# [3] = tested on: RARg homodimer (NR concentration 270 nM)
# How it was run: as §1
# [4] = tested on: RXRa DBDmut IVT, anti-RXR (DBD mutation: RXRa K156A/R161A, NR concentration 90 nM)
# How it was run: as §1
# [5] = tested on: RXRa homodimer (NR concentration 180 nM)
# How it was run: as §1
# [6] = tested on: THRa:RXRa (NR concentration 90 nM, RXRa partner concentration 90 nM)
# How it was run: as §1
# [7] = tested on: THRa homodimer (NR concentration 90 nM)
# How it was run: as §1
# [8] = tested on: VDR homodimer (NR concentration 270 nM)
# How it was run: as §1
Sequence,PBM binding z-score [1],PBM binding z-score [2],PBM binding z-score [3],PBM binding z-score [4],PBM binding z-score [5],PBM binding z-score [6],PBM binding z-score [7],PBM binding z-score [8]
AAAACGAGGGCAATGAGTTGATAGCACGGGTGGC,1.2,1.23,1.6,2.07,1.13,1.31,-0.257,3.26
AGAATGATGTTATACGTAGATCAGGGAAGAAAGT,-0.0497,0.194,0.393,-0.231,-0.0318,-0.0993,-0.533,-0.17
CGTCAAAGTTCAAGGTAACGGAACAGAAAGCAGC,3.7,5.46,6.41,4.07,4.74,2.84,1.14,2.84
TCGAGTAGGTTAGGGGCATTCAAAATGGCGTCGA,0.918,0.367,0.48,0.614,0.622,1.06,0.276,1.43
TCGAGTAGGCTAGGGGCATTCAGAATGGCGTCGA,-0.0899,-0.329,-0.498,-0.0684,0.0581,0.177,-0.929,-0.279
CCGAGTGGGGCAGAAAGGTTACCATACCATCCGG,2.09,1.63,1.23,-0.568,1.76,0.899,-0.05,0.0724
GCTATTAGTTGAAAGGGCAATCGAATGATTCTCG,1.55,0.91,0.806,0.718,1.12,0.487,-0.359,0.123
CGTCCAAGGTTATAGGAGGTCAGTGAAGACAGAT,3.79,3.62,3.5,1.48,2.87,4.89,1.69,2.1
GCATATAGGTAATACAAGGTGAAAGTTCGATTGT,1.57,0.972,0.602,0.513,1.5,4.27,1.28,0.723
TATAGTTGGTCAAAGGTCACACACTCGAAATGCG,5.04,7.01,6.33,0.941,8.14,4.24,1.79,2.12
GCTGATAGGTCAGGTTGGTCAGCTAACGGGTACG,3.37,3.84,4.49,0.3,2.6,1.46,-0.126,0.351
CCTAGCAGGCCAGGGTCTCTCAAGCATTTCGCTT,-0.597,-0.659,-0.606,-0.912,-0.675,-0.53,-0.611,-0.871
TCTTCTAGATCAATAGAGGTTAAGAAAGTGCGCT,1.17,1.06,0.808,0.902,1.4,1.96,-0.514,0.255
ACTATTAGTTGACTTAGGGCATCCGATACGACGC,0.597,0.218,0.979,0.909,0.613,0.97,0.239,0.435
AGTCAAAGTTCATCTAGGTAACGCAAGATATGCT,3.95,5.4,6.01,4.76,4.57,3.08,0.274,5.06
TATACAGGGTCAAAGTCCAGAGTACGAATGTCGA,3.51,5.73,4.9,3.86,6.73,3.65,1.15,4.02
CCGACCGGGGCAGAAAGGTTACCATACCATCCGG,2.41,2.1,1.87,-0.807,1.89,1.53,-0.148,0.0914
CTCGAAAAGTCGTGCTCAGGTGAGTATACCAAAC,0.216,0.157,-0.0265,0.322,0.0508,1.75,0.807,-0.43
CGAACTACGTCAGAACAGGACAGTGAAGGATGAT,-0.0991,-0.0189,0.316,0.247,-0.063,0.397,-0.497,-0.159
TCTCCTAGGTCAGTTGGTCAGCTAACGAGCTGCC,2.95,3.2,3.85,1.16,1.38,1.79,0.747,0.116
AGAATGAGGTTATATGTAGATCAGGGAAGAAAGT,1.34,1.69,1.09,1.74,2.1,2.44,1.22,1.24
AGAATGAGGTTACCAAAGATCAGCGAAACGCTTG,0.525,2.03,1.45,1.07,2.44,2.73,0.456,0.187
GCTTGTCGATCAAGGTTAAGAAAGACTAAGCTAA,0.0989,0.457,0.385,-0.057,0.794,1.68,-0.268,-0.484
TCTATTAGTTGAAGGGCAACGGACGAGTCCGTTT,1.19,0.697,0.572,1.53,0.756,0.343,0.0596,1.98
TCTAGCAGGCCCGAGGGTCACTCAAGAGGTACGG,2.43,2.27,1.72,0.126,2.42,1.67,-0.376,0.268
ATATGTAGTTTACATCCGGGTCATTCAGGCTATG,2.34,1.83,1.44,1.58,2.1,3.2,2.74,2.82
TCTTGCAGATCAAAGGTTAAGAAAGCCGAAGCCT,1.18,1.47,0.521,0.00809,3,1.26,-0.786,-0.402
TTACCAAGGTGAAAGGTCGTCGATGCACGCCTTG,2.78,4.43,2.22,0.201,6.2,3.55,0.956,0.709
